GALK inh = blocks human galactokinase activity | Purified GALK, Kinase-Glo residual ATP luminescence | Potency, µM (titrated, usually from 57.5 µM), most hits filed as inhibitors | actives 0.007% (n = 270,000)
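Quantitative HTS: GALK 5 nM, ATP 35 uM, galactose 100 uM, 1 h room temperature, then luciferase-based ATP detection.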
Giardia killer = Giardia lamblia killing. actives 0.15% (n = 340,000). Giardia lamblia trophozoite viability. activity change, % at 7.66 µM, hits read low. AID 540267; in the data active means activity change below about -80%; inconclusive means between about -30% and that limit;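 further: parasites exposed to compound for two days anaerobically before the ATP read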
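Trophozoite viability was measured as ATP-dependent luminescence, read 15-30 min after reagent addition. Before that, parasites at 100 cells/well were exposed to compounds for 48 h, anaerobically, at 37 deg C.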
Pin1 inhibitor = human Pin1 inhibition; actives 0.009% (n = 390,000); Pin1 FP peptide displacement, HiFluor488, 10 min; Potency, µM (doses to about 115 µM), actives largely listed as inhibitors; Q13526; active means well fitted inhibition curve with a large enough effect in the polarisation, with a control signal flat, not every such curve was filed as active; inconclusive means small, poorly fitted or top-dose-only effect, or effect the other way, or a change in a side signal; inactive means no such curve, though single readings can be large or run the other way; the % refers to the polarisation
Target sequence (Q13526 whole entry, looked up): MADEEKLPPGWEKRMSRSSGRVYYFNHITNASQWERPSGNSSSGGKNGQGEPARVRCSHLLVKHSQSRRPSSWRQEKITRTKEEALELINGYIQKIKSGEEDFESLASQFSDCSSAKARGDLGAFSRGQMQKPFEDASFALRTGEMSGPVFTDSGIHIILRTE
TrxR1 inh-1 = blocks rat thioredoxin reductase 1 | O89049 | actives 1% (n = 390,000) | recombinant rTrxR1, NADPH fluorescence consumption, selenite substrate | Potency, µM (top dose mostly 114 µM), hits mostly inhibitors | AID 588453; further: nearly all actives have a fitted effect of over 65% in size
Target sequence (O89049 whole entry, looked up): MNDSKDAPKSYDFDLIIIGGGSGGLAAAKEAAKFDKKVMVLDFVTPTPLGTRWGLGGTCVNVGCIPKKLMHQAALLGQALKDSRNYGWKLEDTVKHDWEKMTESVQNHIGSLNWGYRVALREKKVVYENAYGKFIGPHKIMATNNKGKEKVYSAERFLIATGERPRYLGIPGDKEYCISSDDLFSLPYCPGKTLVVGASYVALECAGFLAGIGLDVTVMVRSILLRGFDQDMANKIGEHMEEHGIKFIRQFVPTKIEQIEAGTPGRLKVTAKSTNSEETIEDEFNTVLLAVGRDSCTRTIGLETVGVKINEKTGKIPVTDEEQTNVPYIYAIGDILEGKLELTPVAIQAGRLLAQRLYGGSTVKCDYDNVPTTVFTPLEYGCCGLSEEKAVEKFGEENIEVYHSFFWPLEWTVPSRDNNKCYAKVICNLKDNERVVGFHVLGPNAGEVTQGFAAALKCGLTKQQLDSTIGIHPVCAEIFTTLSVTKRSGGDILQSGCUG
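Rat TrxR1 (90 nM in the dispensed reagent) was pre-reduced with 400 uM NADPH for 5 min at room temperature, then incubated with compound for 15 min. After 400 uM selenite was added, NADPH fluorescence (Ex 340/Em 450 nm) was followed for 8 min.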
TrxR1 substrate = rat thioredoxin reductase 1 substrate activity; O89049; purified TrxR1 substrate turnover, NADPH consumption readout; actives 0.01% (n = 390,000); Potency, µM (titrated, usually from 114 µM); AID 588456; further: nearly all actives have a fitted effect of over 50% in size
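Rat TrxR1, dispensed at 90 nM, was prereduced with 400 uM NADPH (final) for 5 min at ~22 deg C, then incubated with compound 15 min before 400 uM selenite. A first-read NADPH fluorescence drop versus no-compound background flagged substrates.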
KAT2A inh = GCN5L2 (KAT2A) acetyltransferase inhibition; Q92830; GCN5L2 HAT assay, ThioGlo1 CoA-SH fluorescence; Potency, µM (doses to about 58.9 µM), most hits filed as inhibitors; actives 0.21% (n = 390,000); AID 504327
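ThioGlo1-coupled HAT assay: 20nM GCN5L2, 70uM acetyl-CoA, 75uM H3(1-25) peptide, pH 7.5. Fluorescence read at 340/540nm at start and after 20 min at room temperature.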
TRb-SRC2 inh = confirmation of human TRb-SRC2 interaction inhibitors | shares compounds with TrxR1 inh-1 | AlphaScreen TRb LBD-SRC2 peptide binding, luminescence | Potency, µM | actives 50% (n = 30) | AID 2444; calls by dose curve
HepG2 viability = reduces HepG2 viability in TRb-SRC2 counter-screen; shares compounds with TrxR1 inh-1; HepG2 viability, ATP luminescence (CellTiter-Glo), 72 h; Potency, µM; actives 50% (n = 40); AID 2447; calls by dose curve
AR SRC2 FP = AR-SRC2 (human) interaction inhibition, selectivity | AID 2448 | 25 tested, under 10 active | AR-LBD Tx-SRC2-3 fluorescence polarization, 3 h | shares compounds with TrxR1 inh-1 | calls only; call rule not given here
PPARg-DRIP2 inh = selectivity of TRb-SRC2 inhibitors: human PPARgamma coactivator binding inhibition; 25 tested, under 10 active; shares compounds with TrxR1 inh-1; PPARg LBD / Texas Red DRIP-2 peptide, fluorescence polarization, 3 h; Potency, µM; calls by dose curve
VDR SRC2 FP = selectivity of TRb-SRC2 inhibitors: human vitamin D receptor-SRC2 inhibition | Potency, µM | 25 tested, under 10 active | shares compounds with TrxR1 inh-1 | VDR LBD/SRC2-3 peptide, fluorescence polarization, 3 h; calls by dose curve
TRb SRC2 FluoFP = disrupts human TRb binding to fluorescein-SRC2 peptide; shares compounds with TrxR1 inh-1; TRb LBD / fluorescein-SRC2 peptide, fluorescence polarization; Potency, µM; 20 tested, under 10 active; call rule not given here
GR inh = glutathione reductase inhibition, TrxR1 selectivity check | shares compounds with TrxR1 inh-1 | purified GR, DTNB reduction absorbance 405 nm kinetic | activity change, negative = inhibition, % at 57.1 µM | 55 tested, under 10 active
TrxR1 inh-2 = validation of rat thioredoxin reductase 1 inhibitors; shares compounds with TrxR1 inh-1; recombinant TrxR1, NADPH fluorescence consumption, selenite substrate; Potency, µM, most hits filed as inhibitors; actives 50% (n = 55); AID 652023
TrxR1 insulin = TrxR1 inhibition in insulin mechanism assay; AID 652037; TrxR1 Trx-coupled insulin reduction, NADPH absorbance 340 nm; shares compounds with TrxR1 inh-1; actives 20% (n = 55); Potency, µM;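 active means compounds with a measured potency under 100 micromolar; inconclusive means filed, but no rule given; inactive means potency at or above that, or unmeasurable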
TrxR1 inh-3 = rat thioredoxin reductase 1 inhibition, DTNB assay | shares compounds with TrxR1 inh-1 | purified TrxR1, DTNB reduction, A412 | Potency, µM | actives 90% (n = 55) | AID 652256;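 active means a half-inhibiting concentration could be measured and was below 100 µM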
A number is an active result; i = inactive; ? = inconclusive; nt = not tested or not shown; [ ] = dose if it differs, or a comment. This is a sample that favours compounds with a hit; in the whole collection about 1.3% have one here. Unless noted, the call rests on the fitted dose curve; in most records, active means well fitted curve in the direction sought with a large enough effect; inconclusive means small, poorly fitted or top-dose-only effect, or another doubt; inactive means no such curve, though single readings can be large; an effect the other way counts as inactive or inconclusive.

SMILES	GALK inh	Giardia killer	Pin1 inhibitor	TrxR1 inh-1	TrxR1 substrate	KAT2A inh	others
COc1cc(C(c2nnnn2C(C)(C)C)N2CCN(c3nc4ccccc4s3)CC2)ccc1O (stereo not given)	i	i	i	13µM	i	i	GR inh=i;TrxR1 inh-2=?;TrxR1 insulin=i;TrxR1 inh-3=0.16µM
COc1cccc(N=Cc2nc(-c3ccccc3)oc2OC(C)=O)c1	i	i	i	i	i[11.4 µM]	i
COc1cc(CN2CCCCC2C(=O)Nc2ccc(Oc3ccccc3)nc2)ccc1O (stereo not given)	i	i	i	13µM	i	i	GR inh=i;TrxR1 inh-2=?;TrxR1 insulin=i;TrxR1 inh-3=0.14µM
O=C(COc1cccnc1[N+](=O)[O-])Nc1cc(Cl)ccc1Cl	nt	?	i	i	i	i
COC(=O)C1=C(C)NC(C)=C(C(=O)NCCCN2CCC(c3ccccc3)(c3ccccc3)CC2)C1c1ccc([N+](=O)[O-])cc1 (stereo not given)	nt	nt	nt	nt	nt	i
CC(C)(C)c1cc(CN2CCN(CCO)CC2)cc(C(C)(C)C)c1O	i	i	i	7.9µM	i	i	GR inh=i;TrxR1 inh-2=?;TrxR1 insulin=i;TrxR1 inh-3=1.3µM
O=C(CSc1nnc(-c2cccnc2)o1)c1cc2ccccc2oc1=O	i	i	i	i	i	i
CS(=O)(=O)c1ccc(C(=O)OCC(=O)Nc2cc(C(F)(F)F)ccc2Cl)cc1[N+](=O)[O-]	nt	i	i	8.9µM	i	nt	TRb-SRC2 inh=17µM;HepG2 viability=17µM;AR SRC2 FP=i;PPARg-DRIP2 inh=i;VDR SRC2 FP=?;TRb SRC2 FluoFP=i
O=C1C(Cl)=C(NCCCO)C(=O)c2ccccc21	i	?	i	i	i	i
Cc1ccccc1NC(=O)COC(=O)c1ccc(S(C)(=O)=O)c([N+](=O)[O-])c1	i	i	i	2.5µM	i	i	TRb-SRC2 inh=28µM;HepG2 viability=?;AR SRC2 FP=i;PPARg-DRIP2 inh=i;VDR SRC2 FP=i;TRb SRC2 FluoFP=i
Cc1ccc(-c2cnc(N3CCC(C(N)=O)CC3)s2)cc1	nt	nt	i	nt	nt	nt
CC(=O)c1cccc(NC(=O)C(C)OC(=O)c2ccc(S(C)(=O)=O)c([N+](=O)[O-])c2)c1 (stereo not given)	nt	i	i	7.1µM	i	nt	TRb-SRC2 inh=40µM;HepG2 viability=?;AR SRC2 FP=i;PPARg-DRIP2 inh=?;VDR SRC2 FP=?;TRb SRC2 FluoFP=62µM
O=C(Cc1ccc(NC(=O)C2CCN(C(=O)C3CC3)CC2)cc1)Nc1cccc(C(=O)N2CCCC2)c1	nt	i	i	i	i	nt
CC(=O)c1cccc(NC(=O)COC(=O)c2ccc(S(C)(=O)=O)c([N+](=O)[O-])c2)c1	i	i	?	1.6µM	i	i	TRb-SRC2 inh=87µM;HepG2 viability=?;AR SRC2 FP=i;PPARg-DRIP2 inh=i;VDR SRC2 FP=60µM;TRb SRC2 FluoFP=?
CS(=O)(=O)c1ccc(C(=O)OCC(=O)Nc2ccc(OC(F)(F)F)cc2)cc1[N+](=O)[O-]	nt	i	i	3.5µM	i	nt	TRb-SRC2 inh=17µM;HepG2 viability=i;AR SRC2 FP=i;PPARg-DRIP2 inh=i;VDR SRC2 FP=i;TRb SRC2 FluoFP=i
CCN1C(Nc2ccccc2)=NC[C@@H]1Cc1ccccc1	nt	i	i	16µM	i	i	GR inh=i;TrxR1 inh-2=?;TrxR1 insulin=i;TrxR1 inh-3=0.87µM
CN(C)c1ccc(/C=C/c2ccnc3c(Cl)ccc(Cl)c23)cc1	nt	nt	nt	i	i	nt
Cn1c(=S)oc2ccccc21	nt	i	i	i	i	i
CCOC(=O)N1CCN(/[N+]([O-])=N/Oc2ccc(C(F)(F)F)cc2[N+](=O)[O-])CC1	nt	nt	nt	i	i	nt
N#C/C(=C\c1ccc(N2CCOCC2)o1)C(=O)NCC1CCCO1 (stereo not given)	i	i	?	?	i	i
CC(=O)NC(c1cc(F)c2cccnc2c1O)C(C)C (stereo not given)	nt	nt	nt	nt	nt	i
CCC(=O)NC(c1cc(Cl)c2cccnc2c1O)c1cccn1C (stereo not given)	nt	nt	i	nt	nt	nt
Cc1ccc(C(=O)Oc2oc(-c3ccccc3)nc2C=Nc2ccc(N(C)C)cc2)cc1	i	i	i	?	i	i
